Common to all, as to assay type: functional
In assay [1] the target is Solute carrier family 2, facilitated glucose transporter member 1 (Homo sapiens) (UniProt P11166). Put plainly: ST_JUDE_LEISH: Cytotoxicity at 2uM final concentration against transgenic Leishmania Mexicana promastigotes LmGLUT1 that are glucose transport deficient and complemented with the human glucose transporter GLUT1. Activity is measured by DNA content using SYBR green in vitro.

In assay [2] the target is Hexose transporter 1 (Plasmodium falciparum) (UniProt O97467). Nature of the assay: ST_JUDE_LEISH: Cytotoxicity at 2uM final concentration against transgenic Leishmania Mexicana promastigotes LmPfHT that are glucose transport deficient and complemented with the Plasmodium falciparum hexose transporter. Activity is measured by DNA content using SYBR green in vitro.
Assay [3] has as its target Glucose transporter (Leishmania mexicana) (UniProt O61059). Put plainly: ST_JUDE_LEISH: Cytotoxicity at 2uM final concentration against transgenic Leishmania Mexicana promastigotes LmGT2 that are glucose transport deficient and complemented with the L. Mexicana glucose transporter 2. Activity is measured by DNA content using SYBR green in vitro.

Solute carrier family 2, facilitated glucose transporter member 1 (Homo sapiens), sequence (P11166 whole entry): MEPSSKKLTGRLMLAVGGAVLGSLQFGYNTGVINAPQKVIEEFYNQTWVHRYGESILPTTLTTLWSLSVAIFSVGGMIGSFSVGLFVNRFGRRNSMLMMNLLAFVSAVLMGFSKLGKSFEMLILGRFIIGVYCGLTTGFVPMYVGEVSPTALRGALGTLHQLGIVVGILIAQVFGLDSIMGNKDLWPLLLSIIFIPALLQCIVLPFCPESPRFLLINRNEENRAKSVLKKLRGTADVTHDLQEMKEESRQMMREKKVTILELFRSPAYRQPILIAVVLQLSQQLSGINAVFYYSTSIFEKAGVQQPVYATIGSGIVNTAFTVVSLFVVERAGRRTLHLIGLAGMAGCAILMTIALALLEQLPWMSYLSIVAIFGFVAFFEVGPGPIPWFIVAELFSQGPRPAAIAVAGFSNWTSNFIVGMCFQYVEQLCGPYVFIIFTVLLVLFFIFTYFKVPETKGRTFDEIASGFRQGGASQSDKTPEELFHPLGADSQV

`Cc1ccc(-c2nnc(-c3ccc(C(=O)NC4CCN(Cc5ccc(C#N)cc5)CC4)cc3)o2)cc1Br`: the inhibition (as a rule, the relative decrease from the control value, in per cent) in assay [1] was 8.8%; in assay [2], 5.73%; in assay [3] it was 4.37%.
Turning to `Cn1cncc1C(=O)Nc1ccc(-c2cccc(-c3nc4cc(C(F)(F)F)ccc4[nH]3)c2)cc1`, the inhibition worked out at 1.53% in assay [1], 1.11% in assay [2] and 2.32% in assay [3].
For `CN(C)CCNCc1cccc(-c2ccc3c(Nc4cc(O)c(Cl)cc4F)ccnc3c2)c1`, the inhibition in assay [1] turned out to be 3.57%; in assay [2], 5.09%; in assay [3] it was 3.04%.
In the case of `CCS(=O)(=O)N1CCN(c2nc(-c3ccccc3)nc(COC)c2Cc2ccccc2F)CC1`, the inhibition in assay [1] worked out at 3.58%; in assay [2], 2.32%; in assay [3], 4.99%.
Turning to `CC(C)(C)c1ccc(NC(=O)N[C@@H]2CCN(c3ccnc4ccccc34)C2)cc1`, the values for the inhibition in assay [1], in assay [2] and in assay [3] were 0.09%, -0.25% and 0.79%, respectively.
For `Cc1cc(Nc2ccc(Oc3ccc(Cl)cc3)cc2)nc(N)n1`, the inhibition was determined as 3.89% in assay [1], 5.01% in assay [2] and 2.92% in assay [3].
For `CC1CCCCN1CCCNC(=O)c1cccc(-c2cc3cc(Cl)c(Cl)cc3[nH]2)c1` (centres undefined), the results for the inhibition in assay [1], in assay [2] and in assay [3] were 3.16%, 3.02% and 4.99%, respectively.
Turning to `Cc1cccc(C)c1CNc1ccnc2cc(Br)ccc12`, the figures for the inhibition in assay [1], in assay [2] and in assay [3] were 9.73%, 8.34% and 5.92%, respectively.
Turning to `O=C(/C=C/c1ccc(Cl)c(Cl)c1)NCCCCCN1CCC(NS(=O)(=O)c2cc(Cl)cc(Cl)c2)CC1`, the results for the inhibition in assay [1], in assay [2] and in assay [3] were 3.59%, 3.03% and 3.19%, respectively.
For `CN(C)c1ccc(CN2CCC(CNC(=O)c3cc(-c4cccc(F)c4)cs3)C2)cc1` (centres undefined), the inhibition in assay [1] was -1.95%; in assay [2], -1.31%; in assay [3], -9.42%.
For the compound `CN(C)CCNC(=O)c1ccc2c(c1)n(C1CCN(S(=O)(=O)c3ccc(-c4ccccc4)cc3)CC1)c(=O)n2CC1CCCCC1`, the inhibition in assay [1] was -1.79%; in assay [2], -0.94%; in assay [3] it was -1.74%.
Regarding `Cc1noc(-c2ccc(NC[C@@H](C)NC[C@H](O)c3cccc(Cl)c3)cc2)n1`, the figures for the inhibition in assay [1], in assay [2] and in assay [3] were 3.79%, 3.1% and 4.26%, respectively.
For the compound `Cc1cc2nc(-c3ccc(C(=O)NCc4ccc(C(C)(C)C)cc4)cc3)[nH]c2cc1C`, the inhibition in assay [1] is 3.51%; in assay [2], 2.34%; in assay [3] it was -0.6%.
The matching figures for `CCCCc1ccc(CCNCCCCCCNCCc2ccc(O)c(O)c2)cc1`: 0.01%, -0.03% and -1.2%.
Regarding `N#Cc1ccc(-c2ccc(C(=O)NCCCCN3CCC(c4cn(CCO)c5ccccc45)CC3)cc2)cc1`, the results for the inhibition in assay [1], in assay [2] and in assay [3] were -0.57%, -0.13% and 0.2%, respectively.
Take `Cc1cc(NCCC(=O)Nc2ccccc2)nc(NCCc2cccs2)n1`: the inhibition in assay [1] is 4.03%; in assay [2], 2.26%; in assay [3], -0.18%.
Consider `O=C(Nc1ccc2c(c1)CCC2)c1nc(N2CCN(c3ccncc3)CC2)ccc1Cl`, for which the results for the inhibition in assay [1], in assay [2] and in assay [3] were 1.84%, 1.86% and 1.75%, respectively.
Consider `CC1(C)N=C(N)N=C(N)N1OCCc1ccc2ccccc2c1`, for which the results for the inhibition in assay [1], in assay [2] and in assay [3] were 1.63%, 1.47% and 3.22%, respectively.
Regarding `CN1CCC(C(=O)Nc2cccc(-c3ccc(-c4nc5cc(C(F)(F)F)ccc5[nH]4)s3)c2)CC1`, the inhibition in assay [1] was 9.29%; in assay [2], 10%; in assay [3], 6.1%.
For `CCCCCCNC(=O)C1Cc2c([nH]c3cc(Cl)ccc23)C2(CCN(CCC)CC2)N1` (centres undefined), the inhibition in assay [1] worked out at 3.28%; in assay [2], 2.13%; in assay [3], 2.32%.
On to `CC(C)(C)OC(=O)N(Cc1cc(-n2nnnc2C(F)(F)F)ccc1O)[C@H]1CCCN(C(=O)OC(C)(C)C)[C@H]1c1ccccc1`, for which the inhibition in assay [1] was -0.38%; in assay [2], -2.92%; in assay [3] it was -3.2%.
`COc1ccc(-c2cnn3ccc(Nc4cc(OC)c(OC)c(OC)c4)nc23)cc1OC`: the inhibition came out at 17.3% in assay [1], 11.4% in assay [2] and 9.46% in assay [3].
With `CN(C)C(=S)N/N=C1/C(=O)Nc2ccc(OC(F)(F)F)cc21`, the inhibition in assay [1] is 1.94%; in assay [2], 1.64%; in assay [3], 0.75%.
For `COc1ccc(CN(C)CCCOc2ccc(NC(=O)c3cccc4c(=O)c5cccc(C)c5[nH]c34)cc2)cc1OC`, the values for the inhibition in assay [1], in assay [2] and in assay [3] were 4.56%, 4.25% and 3.39%, respectively.
Regarding `CCOC(=O)c1c(C)n(-c2ccccc2)c2ccc(OC(=O)COc3ccc(Cl)cc3Cl)cc12`, the results for the inhibition in assay [1], in assay [2] and in assay [3] were 7.5%, 6.74% and 6.97%, respectively.
The matching figures for `O=C(Nc1cccc([N+](=O)[O-])c1)N(Cc1ccc(Cl)c(Cl)c1)C1CCNCC1`: 5.08%, 3.21% and 3.8%.
Turning to `CCOc1ccc(CCCON2C(=N)N=C(N)NC2(C)C)cc1`, the inhibition in assay [1] came to 9.39%; in assay [2] it was 10.4%; in assay [3] it was 9.73%.
As to `COC(=O)COc1cc(C(=O)NCCCCN2CCC(c3ccc4c(c3OC)CCCC4)CC2)ccc1-c1ccc(Cl)cc1`, the inhibition in assay [1] stood at 3.39%; in assay [2], 2.65%; in assay [3], 1.4%.
Taken in the same sequence, the figures for `Cc1cc(N2CCCC2)nc(Nc2ccc(NC(=O)Nc3ccccc3)cc2)n1` were 2.65%, 2.28% and 3.63%.
As to `CCc1cccc(NC(=O)c2ccc(CN3CCCN(CC4CCCCC4)CC3)cc2)c1`, the inhibition in assay [1] was 10.3%; in assay [2] it was 10%; in assay [3] it was 13.4%.
Take `O=C1CN(C(=O)CCC2CCCC2)C(c2ccc(F)cc2)c2cc(F)ccc2N1` (centres undefined): the inhibition was found to be 5.81% in assay [1], 3.45% in assay [2] and 0.37% in assay [3].
Regarding `Cc1csc2nc(-c3ccccn3)nc(Nc3ccncn3)c12`, the inhibition in assay [1] came out at 1.73%; in assay [2], 3.39%; in assay [3], 1.79%.
Taken in the same sequence, the figures for `CCN(C)CCCn1c(N(C)C)nc2cc(-n3cnc4cc(-c5ccc(Cl)cc5)sc4c3=O)ccc21` were 8.73%, 10.9% and 3.62%.

The values are drawn from ChEMBL document CHEMBL3433997, “St. Jude Leishmania screening dataset” (2016).
